Our source for the Inhibition values is ChEMBL document CHEMBL1157539, “Thousands of chemical starting points for antimalarial lead identification” (Nature, 2010).

Common to all, as to format: functional
The test system of experiment [1] is Plasmodium falciparum. As to the kind of experiment: GSK_TCMDC: Inhibition of Plasmodium falciparum 3D7 in whole red blood cells, using parasite LDH activity as an index of growth. Test compounds present at 2uM.
The subject of experiment [2] is Plasmodium falciparum. In words: GSK_TCMDC: Inhibition of Plasmodium falciparum Dd2 in whole red blood cells, using parasite LDH activity as an index of growth. Test compounds present at 2uM.
In a further experiment the test system is HepG2. As to the kind of experiment: GSK_TCMDC: Percent inhibition of human HepG2 cell line. Test compounds present at 10uM.

For the molecule `CCN(CC)CCNC(=O)c1ccc(NC(=O)c2cc3c(C)nn(-c4ccc(Cl)cc4)c3s2)cc1.Cl`, the Inhibition was 95% in the experiment with Plasmodium falciparum [1], 78% in the experiment on Plasmodium falciparum [2] and 24% in the experiment with HepG2.
The like results for `CCC(CC)(Cc1ccccc1)NC(=O)[C@H](Cc1ccc(OC)c(OC)c1)Nc1ccc(C#N)c2ccccc12.O=C(O)C(F)(F)F` were, in that order, 90%, 69% and 16%.
Consider `COCCNCc1nc(-c2ccc3c(Nc4ccc(Cl)cc4F)ccnc3c2)cs1`, for which the Inhibition in the experiment on Plasmodium falciparum [1] came out at 100%; in the experiment on Plasmodium falciparum [2] it was 100%; in the experiment with HepG2, 0%.
Regarding `Cc1cc(NC(=O)Nc2ccc3nccc(N4CCN(C)CC4)c3c2)ccc1Br`, the figures for the Inhibition in the experiment with Plasmodium falciparum [1], with Plasmodium falciparum [2] and in the experiment on HepG2 were 100%, 100% and 31%, respectively.
Consider `CC1(C)NC(N)=NC(=N)N1OCc1ccc2ccccc2c1CON1C(=N)N=C(N)NC1(C)C`, for which the figures for the Inhibition with Plasmodium falciparum [1], with Plasmodium falciparum [2] and in the experiment with HepG2 were 96%, 12% and 8%, respectively.
On to `Br.N=c1n(CCN2CCCCC2)c2ccccc2n1CC(=O)c1cccc([N+](=O)[O-])c1`, for which the values for the Inhibition in the experiment with Plasmodium falciparum [1], in the experiment with Plasmodium falciparum [2] and in the experiment with HepG2 were 94%, 0% and 10%, respectively.
For the molecule `O=C(NCCCN1CCOCC1)c1csc(Nc2ccc(Cl)c(Cl)c2)n1`, the Inhibition in the experiment on Plasmodium falciparum [1] was determined as 92%; with Plasmodium falciparum [2], 23%; in the experiment with HepG2, 5%.
The like results for `COc1cc(C(=O)NC2CCN(Cc3ccccc3)CC2)ccc1-c1nc2cc(Cl)c(Cl)cc2[nH]1` were, in that order, 100%, 100% and 14%.
With `COc1ccc(N2CCN(CCCCNC(=O)c3ccc(NC(=O)c4cc(C(F)(F)F)cc(C(F)(F)F)c4)cc3)CC2)cc1OC`, the Inhibition was 100% in the experiment on Plasmodium falciparum [1], 100% with Plasmodium falciparum [2] and 9% in the experiment on HepG2.
In the case of `Cl.O=c1cc(NCCCNCc2ccc(Cl)c(Cl)c2)[nH]c2cc(F)cc(F)c12`, the figures for the Inhibition with Plasmodium falciparum [1], in the experiment with Plasmodium falciparum [2] and with HepG2 were 100%, 94% and 11%, respectively.
Take `CN1CCN(CCCN(Cc2ccc(-c3cccc(CNC4CCCC4)c3)cc2)C(=O)Nc2ccccc2)CC1.O=C(O)C(F)(F)F`: the Inhibition stood at 92% in the experiment with Plasmodium falciparum [1], 76% in the experiment with Plasmodium falciparum [2] and 28% in the experiment on HepG2.
`CCN(CCNC(=O)C1CCN(c2cc(-c3cccc(C)c3)ncn2)CC1)Cc1ccccc1`: the figures for the Inhibition in the experiment with Plasmodium falciparum [1], in the experiment with Plasmodium falciparum [2] and in the experiment on HepG2 were 83%, 72% and 24%, respectively.
`CCOc1ccc(-c2noc(-c3c[nH]c4ccccc4c3=O)n2)cc1`: the figures for the Inhibition with Plasmodium falciparum [1], in the experiment with Plasmodium falciparum [2] and with HepG2 were 99%, 93% and 0%, respectively.
Take `O=C(O)C(F)(F)F.c1ccc(CCNc2ccnc(Nc3ccc4[nH]nnc4c3)n2)cc1`: the Inhibition in the experiment with Plasmodium falciparum [1] worked out at 100%; in the experiment with Plasmodium falciparum [2], 95%; in the experiment with HepG2, 33%.
Take `O=C(Nc1cccc([N+](=O)[O-])c1)Nc1cccc(C(F)(F)F)c1`: the Inhibition in the experiment on Plasmodium falciparum [1] is recorded as 92%; in the experiment with Plasmodium falciparum [2], 81%; in the experiment with HepG2 it was 0%.
`CS(=O)(=O)O.Nc1nc(NCC2CCC(CNS(=O)(=O)c3cccc4ccccc34)CC2)nc2ccccc12` (stereo unspecified): the values for the Inhibition in the experiment on Plasmodium falciparum [1], in the experiment with Plasmodium falciparum [2] and in the experiment on HepG2 were 97%, 42% and 9%, respectively.
`CCOCCCn1c(=N)c(C(=O)NCc2ccc(OC)cc2)cc2c(=O)n3cccc(C)c3nc21`: the Inhibition amounted to 99% in the experiment on Plasmodium falciparum [1], 46% in the experiment on Plasmodium falciparum [2] and 24% in the experiment on HepG2.
The like results for `COc1ccccc1C(C)NCC(=O)Nc1cc(C(F)(F)F)ccc1Cl` (stereo unspecified) were, in that order, 97%, 85% and 4%.
`CC(C)(C)c1ccc(CN2CCC(NC(=O)c3ccc(-c4ccccc4F)s3)CC2)cc1.O=C(O)C(F)(F)F`: the results for the Inhibition in the experiment on Plasmodium falciparum [1], in the experiment with Plasmodium falciparum [2] and with HepG2 were 85%, 37% and 36%, respectively.
The like results for `COc1cc2nc(N3CCC(CNC(=O)c4ccc(-c5cccc(C#N)c5)cc4)CC3)nc(N)c2cc1OC` were, in that order, 100%, 100% and 18%.
`CC(=O)c1ccc(-c2cccc3c(CC(=O)Nc4ccc5nccc(N6CCN(C)CC6)c5c4)cccc23)cc1`: the Inhibition is 100% with Plasmodium falciparum [1], 96% in the experiment on Plasmodium falciparum [2] and 3% in the experiment on HepG2.
Regarding `NCCCCNc1cc(-c2ccnc(Nc3cccc(Cl)c3)n2)ccn1`, the Inhibition in the experiment on Plasmodium falciparum [1] is recorded as 94%; in the experiment on Plasmodium falciparum [2], 91%; in the experiment on HepG2 it was 46%.
`O=C(O)C(F)(F)F.OCC1CCN(Cc2cccc(-c3ccc(-c4nc5cc(F)ccc5[nH]4)cc3)c2)CC1`: the Inhibition amounted to 100% with Plasmodium falciparum [1], 86% in the experiment with Plasmodium falciparum [2] and 11% in the experiment with HepG2.
Take `CN(C)CCCNc1ncnc2c1[nH]c1ccc(F)cc12`: the Inhibition came out at 100% in the experiment with Plasmodium falciparum [1], 0% in the experiment with Plasmodium falciparum [2] and 14% in the experiment with HepG2.
Take `O=C(N[C@@H](Cc1ccccc1)C(=O)NC1CCCc2ccccc21)c1ccc(O)c(-c2cccc(C(F)(F)F)c2)c1` (stereo partly specified): the results for the Inhibition in the experiment on Plasmodium falciparum [1], in the experiment with Plasmodium falciparum [2] and in the experiment on HepG2 were 91%, 41% and 0%, respectively.
On to `CC(CN)OCn1cnc2c(N)ncnc21.Cl` (stereo unspecified), for which the Inhibition is on record as 95% in the experiment with Plasmodium falciparum [1], 3% with Plasmodium falciparum [2] and 17% in the experiment on HepG2.
For the molecule `COc1ccc2c(NN=Cc3cccc(Cl)c3)ccnc2c1`, the Inhibition in the experiment on Plasmodium falciparum [1] is listed as 100%; in the experiment with Plasmodium falciparum [2], 94%; in the experiment with HepG2, 32%.
For the molecule `CN(Cc1ccccc1)C(=O)CCNS(=O)(=O)c1cc(Br)cnc1N`, the Inhibition with Plasmodium falciparum [1] turned out to be 91%; in the experiment on Plasmodium falciparum [2], 61%; in the experiment with HepG2 it was 0%.
For `CS(=O)(=O)CCCNCc1ccc(-c2cc3c(Nc4ccc(OCc5ccccc5)cc4)ncnc3cn2)o1`, the values for the Inhibition with Plasmodium falciparum [1], with Plasmodium falciparum [2] and with HepG2 were 87%, 16% and 10%, respectively.
Turning to `COc1ccc2nccc(N3CCC(NCCNS(=O)(=O)c4ccc5c(c4)NC(=O)CS5)C3)c2n1.Cl` (stereo unspecified), the results for the Inhibition in the experiment on Plasmodium falciparum [1], in the experiment on Plasmodium falciparum [2] and in the experiment on HepG2 were 97%, 18% and 12%, respectively.
Regarding `CCc1nonc1NC(=O)c1oc2c(C)c(C)ccc2c1C`, the figures for the Inhibition in the experiment with Plasmodium falciparum [1], in the experiment with Plasmodium falciparum [2] and in the experiment on HepG2 were 89%, 64% and 1%, respectively.
As to `COc1ccc2ncc(Cl)c(CCN3CC[C@@H](CNCc4cc5c(cn4)OCS5)C3)c2n1.Cl`, the Inhibition with Plasmodium falciparum [1] was found to be 99%; in the experiment on Plasmodium falciparum [2] it was 31%; with HepG2, 22%.
Turning to `O=C(/C=C/c1ccc(Cl)c(Cl)c1)NCCCCCN1CCC(C(=O)Nc2ccc(Cl)c(Cl)c2)CC1`, the Inhibition with Plasmodium falciparum [1] stood at 98%; in the experiment with Plasmodium falciparum [2], 0%; in the experiment on HepG2 it was 73%.
For the molecule `COc1ccc(Nc2nc(NC3CCN(C)CC3)cc(-c3ccc(OC)cc3)n2)cc1`, the Inhibition is on record as 100% in the experiment with Plasmodium falciparum [1], 51% in the experiment with Plasmodium falciparum [2] and 62% in the experiment with HepG2.
With `Cc1cc(CNCCCCCNCc2ccc(Cl)cc2)ccc1O`, the Inhibition in the experiment on Plasmodium falciparum [1] was determined as 98%; in the experiment on Plasmodium falciparum [2], 0%; with HepG2 it was 12%.
The like results for `Cc1[nH]c2ccc(-c3ccccc3)cc2c(=O)c1Br` were, in that order, 97%, 97% and 0%.
Regarding `Cc1c(CNCCCNc2cc(=O)c3ccccc3[nH]2)sc(/C=N/O)c1Br.Cl`, the Inhibition in the experiment with Plasmodium falciparum [1] was 82%; in the experiment with Plasmodium falciparum [2] it was 0%; in the experiment with HepG2 it was 0%.
On to `COc1cccc(C(=O)C2CC2CN(C)CC(O)c2cc(C)c(OC)cc2C)c1.O=C(O)C(F)(F)F` (stereo unspecified), for which the Inhibition with Plasmodium falciparum [1] turned out to be 88%; with Plasmodium falciparum [2] it was 73%; in the experiment on HepG2, 8%.
Take `N=C(/N=C(/NCCCCCCN/C(=N\C(=N)Nc1ccc(Cl)cc1)N1CCCCC1)N1CCCCC1)Nc1ccc(Cl)cc1`: the Inhibition with Plasmodium falciparum [1] turned out to be 100%; in the experiment on Plasmodium falciparum [2], 98%; with HepG2, 0%.
As for `Cc1ccc2nc(C)cc(N/N=C/c3ccc([N+](=O)[O-])o3)c2c1`, the Inhibition with Plasmodium falciparum [1] was 100%; with Plasmodium falciparum [2] it was 99%; in the experiment on HepG2, 15%.
The like results for `Oc1cc(Nc2ccnc3cc(-c4cccc(CN5CCOCC5)c4)ccc23)c(F)cc1Cl` were, in that order, 100%, 89% and 12%.
Consider `CCN1CCN(c2cc(C)c3cc(NC(=O)c4cncc(Br)c4)ccc3n2)CC1`, for which the figures for the Inhibition in the experiment with Plasmodium falciparum [1], with Plasmodium falciparum [2] and with HepG2 were 97%, 63% and 3%, respectively.

The Inhibition is how much of the control response was suppressed. Higher therefore signals a strong effect.
